Results filed as inconclusive are left out. Entries that show only a call come without a potency. Unmarked numbers belong to inactive results. The source made the active and inactive calls. Unless noted, the call rests on the fitted dose curve; in most records, active means well fitted curve in the direction sought with a large enough effect in the repeat runs; inconclusive means weak or mixed curves; inactive means no such curve, though single readings can be large; an effect the other way counts as inactive or inconclusive.
Experiments:
[1] = qHTS assay to identify aromatase inhibitors - cell viability counter screen (AID 743084);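 further: cells stimulated with testosterone during compound exposure; nearly all actives have a fitted effect of over 55% in size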; further: potency means the concentration at half of the fitted maximal effect
[2] = biological target: Aryl hydrocarbon receptor (Homo sapiens) (UniProt P35869); assay: qHTS assay to identify small molecule that activate the aryl hydrocarbon receptor (AhR) signaling pathway (AID 743085);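 further: HG2L7.5c1 human HepG2 liver cells with stably integrated DRE-driven firefly reporter; series mostly up to about 70 µM; nearly all actives have a fitted effect of over 15% in size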
Procedure, shortened: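 AhR agonist activity is inferred from enhanced light output of a DRE-controlled firefly luciferase reporter in HepG2 cells, measured with ONE-Glo following 24 h treatment at 37C.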

[3] = qHTS assay to identify small molecule that activate the aryl hydrocarbon receptor (AhR) signaling pathway - cell viability counter screen (AID 743086);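 further: HepG2 liver cells carrying the AhR DRE luciferase reporter; series mostly up to about 70 µM; nearly all actives have a fitted effect of over 45% in size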
Procedure, shortened: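 HepG2-AhR-luc (HG2L7.5c1) cells, 4000/well, treated 24 h at 37 C with compound; viability measured as CellTiter-Fluor fluorescence after 30 min in the same wells as the luciferase read.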

[4] = biological target: Peroxisome proliferator-activated receptor gamma (Homo sapiens) (UniProt P37231); assay: qHTS assay to identify small molecule agonists of the peroxisome proliferator-activated receptor gamma (PPARg) signaling pathway (AID 743094; active means well fitted activation curve with a large enough effect in the signal ratio in the repeat runs, not every such curve was filed as active; the % refers to the signal ratio)
Procedure, shortened: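 Beta-lactamase FRET fluorescence was the read-out after a 1 h room-temperature substrate step, following 17 h compound treatment at 37C of HEK293H cells expressing a UAS-driven bla reporter responsive to PPARg.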

[5] = biological target: Peroxisome proliferator-activated receptor gamma (Homo sapiens) (UniProt P37231); assay: qHTS assay to identify small molecule antagonists of the peroxisome proliferator-activated receptor gamma (PPARg) signaling pathway (AID 743191; calls by dose curve; further: series mostly up to about 63 µM; nearly all actives have a fitted effect of over 30% in size)
Procedure, shortened: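 GeneBLAzer PPARg UAS-bla HEK293H cells, 5 h post-plating, exposed to compounds 17 h at 37C. LiveBLAzer B/G FRET substrate added for 1 h at room temperature; beta-lactamase reporter read by fluorescence intensity.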

[6] = qHTS assay to identify small molecule antagonists of the peroxisome proliferator-activated receptor gamma (PPARg) signaling pathway - cell viability counter screen (AID 743194); details: Potency: co-treated with 50 nM rosiglitazone; further: nearly all actives have a fitted effect of over 55% in size
Procedure, shortened: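 Cytotoxicity counter screen in PPARg-bla HEK293H cells, same wells as reporter assay. Compounds plus 50 nM rosiglitazone (final) for 17 h at 37 C, then viability read by CellTiter-Glo luminescence.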

[7] = qHTS assay for small molecule agonists of the antioxidant response element (ARE) signaling pathway (AID 743202; active means well fitted activation curve with a large enough effect in the signal ratio in the repeat runs, not every such curve was filed as active; the % refers to the signal ratio)
Procedure, shortened: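 ARE-bla HepG2 cells (beta-lactamase reporter under the antioxidant response element), plated 5 hours, then exposed to compounds 16 hours at 37 C. LiveBLAzer B/G FRET substrate added for 2 hours at room temperature; fluorescence intensity read.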

[8] = qHTS assay for small molecule agonists of the antioxidant response element (ARE) signaling pathway - cell viability counter screen (AID 743203; calls by dose curve; further: nearly all actives have a fitted effect of over 55% in size)
Procedure, shortened: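 HepG2 cells carrying ARE-driven beta-lactamase; 2,000 cells/well; 5 hrs plating; compound pinned from DMSO; 16 hrs 37C/5% CO2; CellTiter-Glo added; 30 min RT; luminescence.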

[9] = qHTS assay for small molecule activators of the heat shock response signaling pathway - cell viability counter screen (AID 743209); further: nearly all actives have a fitted effect of over 50% in size
Procedure, shortened: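 Luminescence from CellTiter-Glo, added after the beta-lactamase FRET read, gave the viability signal. Cells were HSE-bla HeLa treated with DMSO-dissolved compounds for 5 h at 37 C following overnight plating.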

[10] = qHTS assay for small molecule activators of the heat shock response signaling pathway (AID 743210; active means well fitted activation curve with a large enough effect in the signal ratio in the repeat runs, with a control signal flat, not every such curve was filed as active; the % refers to the signal ratio; further: series mostly up to about 63 µM)
Procedure, shortened: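 HSE-bla HeLa cells (beta-lactamase reporter under heat shock response elements), plated overnight, then exposed to compounds 5 h at 37 C; LiveBLAzer B/G FRET substrate added, 2.5 h at room temperature, fluorescence intensity read.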

[11] = qHTS assay to identify small molecule agonists of the peroxisome proliferator-activated receptor delta (PPARd) signaling pathway - cell viability counter screen (AID 743211); further: nearly all actives have a fitted effect of over 55% in size
Procedure, shortened: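 qHTS cell viability: PPARd-bla HEK293H; 17 h cpd, 37C; CellTiter-Glo, luminescence at 30 min RT.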

[12] = biological target: Peroxisome proliferator-activated receptor delta (Homo sapiens) (UniProt Q03181); assay: qHTS assay to identify small molecule agonists of the peroxisome proliferator-activated receptor delta (PPARd) signaling pathway (AID 743212; calls by dose curve)
Procedure, shortened: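 GeneBLAzer UAS-bla HEK293H cells carrying a PPARδ construct were exposed to compounds at 37 °C. Beta-lactamase activity was read by FRET fluorescence after 2 h at room temperature with LiveBLAzer B/G substrate.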

[13] = qHTS assay to identify small molecule antagonists of the peroxisome proliferator-activated receptor delta (PPARd) signaling pathway - cell viability counter screen (AID 743213); further: nearly all actives have a fitted effect of over 50% in size
Procedure, shortened: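 HEK293H PPARd UAS-bla cells, 5 h pre-incubation, compound + L165041 300 nM final, 17 h 37 C; B/G FRET substrate 2 h RT; then CellTiter-Glo 30 min RT, luminescence.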

[14] = biological target: Peroxisome proliferator-activated receptor delta (Homo sapiens) (UniProt Q03181); assay: qHTS assay to identify small molecule antagonists of the peroxisome proliferator-activated receptor delta (PPARd) signaling pathway (AID 743215; active means well fitted inhibition curve with a large enough effect in the signal ratio in the repeat runs, not every such curve was filed as active; the % refers to the signal ratio;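 further: cells stimulated with agonist L165041 at 300 nM final during compound exposure; series mostly up to about 62 µM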)
Procedure, shortened: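 Read-out is beta-lactamase FRET fluorescence, measured 2 h after substrate addition at room temperature. Beforehand, UAS-bla HEK293H cells carrying the PPARd reporter were exposed to compounds with L165041 at 300 nM final for 17 h at 37 C.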

[15] = biological target: Bile acid receptor (Homo sapiens) (UniProt Q96RI1); assay: qHTS assay to identify small molecule antagonists of the farnesoid-X-receptor (FXR) signaling pathway (AID 743217; active means well fitted inhibition curve with a large enough effect in the signal ratio in the repeat runs, not every such curve was filed as active; the % refers to the signal ratio)
Procedure, shortened: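 HEK 293T FXR-UAS-bla, 5000 cells/well; compound + CDCA 50 uM final; 16 h, 37 °C; B/G FRET substrate 2 h RT; fluorescence.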

[16] = qHTS assay to identify small molecule agonists of the farnesoid-X-receptor (FXR) signaling pathway - cell viability counter screen (AID 743218); further: nearly all actives have a fitted effect of over 45% in size
Procedure, shortened: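 HEK 293T FXR-bla cells; 5 h pre-incubation, 16 h compound exposure at 37 C; LiveBLAzer substrate 2 h RT, then CellTiter-Glo 30 min RT, luminescence.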

[17] = biological target: Bile acid receptor (Homo sapiens) (UniProt Q96RI1); assay: qHTS assay to identify small molecule agonists of the farnesoid-X-receptor (FXR) signaling pathway (AID 743220; active means well fitted activation curve with a large enough effect in the signal ratio in the repeat runs, not every such curve was filed as active; the % refers to the signal ratio)
Procedure, shortened: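 Beta-lactamase reporter under UAS control in GeneBLAzer FXR HEK 293T cells (5000/well) measured with LiveBLAzer FRET substrate after 2 h at room temperature. Compound exposure lasted 16 h at 37C.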

[18] = qHTS assay to identify small molecule antagonists of the farnesoid-X-receptor (FXR) signaling pathway - cell viability counter screen (AID 743221; active means well fitted cell-killing curve with a large enough effect in the repeat runs, not every such curve was filed as active; further: nearly all actives have a fitted effect of over 50% in size)
Procedure, shortened: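 After a 5 h settling period, FXR-bla HEK 293T cells receive compound and chenodeoxycholic acid (50 uM final) and incubate 16 h at 37 C; CellTiter-Glo luminescence, read after 30 min at room temperature, reports cell viability.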

[19] = biological target: Vitamin D3 receptor (Homo sapiens) (UniProt P11473); assay: qHTS assay to identify small molecule agonists of the vitamin D receptor (VDR) signaling pathway (AID 743222; calls by dose curve)
Procedure, shortened: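 VDR-bla cells, 2,000/well; 4 h preincubation 37C; cpd (DMSO) 16 h; LiveBLAzer B/G substrate 2 h RT; fluorescence intensity read.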

[20] = biological target: Vitamin D3 receptor (Homo sapiens) (UniProt P11473); assay: qHTS assay to identify small molecule antagonists of the vitamin D receptor (VDR) signaling pathway (AID 743223; active means well fitted inhibition curve with a large enough effect in the signal ratio in the repeat runs, not every such curve was filed as active; the % refers to the signal ratio)
Procedure, shortened: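 Reporter line VDR-bla; stimulus 1alpha,25-(OH)2 vitamin D3, 3 nM final; compound co-addition, 16 h 37C/5% CO2; LiveBLAzer B/G substrate 2 h RT; fluorescence intensity.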

Sequence of Vitamin D3 receptor (Homo sapiens) (P11473 whole entry, looked up): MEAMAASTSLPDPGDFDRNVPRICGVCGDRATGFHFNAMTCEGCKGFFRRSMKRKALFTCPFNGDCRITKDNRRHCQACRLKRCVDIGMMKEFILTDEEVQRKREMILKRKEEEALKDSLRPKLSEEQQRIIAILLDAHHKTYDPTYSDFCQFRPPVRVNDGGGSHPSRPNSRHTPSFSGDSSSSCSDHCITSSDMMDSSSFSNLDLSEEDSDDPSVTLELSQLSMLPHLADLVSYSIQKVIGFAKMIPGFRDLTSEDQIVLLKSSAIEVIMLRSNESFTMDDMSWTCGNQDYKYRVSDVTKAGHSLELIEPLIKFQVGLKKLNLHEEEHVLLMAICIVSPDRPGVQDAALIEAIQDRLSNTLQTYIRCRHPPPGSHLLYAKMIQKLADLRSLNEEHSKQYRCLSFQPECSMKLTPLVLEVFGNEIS
Sequence of Peroxisome proliferator-activated receptor delta (Homo sapiens) (Q03181 whole entry, looked up): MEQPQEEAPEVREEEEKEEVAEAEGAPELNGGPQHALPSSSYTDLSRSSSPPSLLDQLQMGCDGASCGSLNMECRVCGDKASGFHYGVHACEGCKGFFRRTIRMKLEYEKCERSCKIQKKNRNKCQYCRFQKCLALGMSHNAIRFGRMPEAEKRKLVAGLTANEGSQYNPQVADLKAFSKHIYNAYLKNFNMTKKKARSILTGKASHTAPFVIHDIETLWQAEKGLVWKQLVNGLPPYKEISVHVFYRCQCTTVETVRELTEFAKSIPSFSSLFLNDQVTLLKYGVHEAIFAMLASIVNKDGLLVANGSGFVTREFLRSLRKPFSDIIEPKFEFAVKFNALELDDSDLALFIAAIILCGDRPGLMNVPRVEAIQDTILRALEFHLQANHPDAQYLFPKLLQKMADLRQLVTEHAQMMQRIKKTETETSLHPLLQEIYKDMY
Sequence of Aryl hydrocarbon receptor (Homo sapiens) (P35869 whole entry, looked up): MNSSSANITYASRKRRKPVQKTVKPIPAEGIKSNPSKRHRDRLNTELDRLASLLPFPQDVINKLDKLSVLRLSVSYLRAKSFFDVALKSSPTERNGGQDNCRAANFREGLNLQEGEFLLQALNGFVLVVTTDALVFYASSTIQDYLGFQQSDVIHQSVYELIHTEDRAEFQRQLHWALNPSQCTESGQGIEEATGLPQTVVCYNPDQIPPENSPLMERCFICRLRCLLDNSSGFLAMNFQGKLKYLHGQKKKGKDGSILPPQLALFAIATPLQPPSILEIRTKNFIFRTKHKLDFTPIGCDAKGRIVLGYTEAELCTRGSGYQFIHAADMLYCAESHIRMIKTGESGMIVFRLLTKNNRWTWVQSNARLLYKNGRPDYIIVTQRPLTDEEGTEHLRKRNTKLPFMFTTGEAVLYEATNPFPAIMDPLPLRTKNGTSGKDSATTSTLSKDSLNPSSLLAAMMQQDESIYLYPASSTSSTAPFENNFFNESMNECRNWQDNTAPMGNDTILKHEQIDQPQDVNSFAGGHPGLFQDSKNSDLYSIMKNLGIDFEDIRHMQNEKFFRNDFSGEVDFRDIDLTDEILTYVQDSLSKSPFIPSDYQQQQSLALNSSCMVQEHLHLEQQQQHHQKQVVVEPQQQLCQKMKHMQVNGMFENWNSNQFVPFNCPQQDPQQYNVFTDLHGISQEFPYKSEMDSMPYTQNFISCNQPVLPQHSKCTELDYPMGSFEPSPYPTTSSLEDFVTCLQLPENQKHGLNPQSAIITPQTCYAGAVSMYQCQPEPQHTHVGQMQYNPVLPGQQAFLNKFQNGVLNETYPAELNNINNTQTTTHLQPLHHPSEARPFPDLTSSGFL
Sequence of Peroxisome proliferator-activated receptor gamma (Homo sapiens) (P37231 whole entry, looked up): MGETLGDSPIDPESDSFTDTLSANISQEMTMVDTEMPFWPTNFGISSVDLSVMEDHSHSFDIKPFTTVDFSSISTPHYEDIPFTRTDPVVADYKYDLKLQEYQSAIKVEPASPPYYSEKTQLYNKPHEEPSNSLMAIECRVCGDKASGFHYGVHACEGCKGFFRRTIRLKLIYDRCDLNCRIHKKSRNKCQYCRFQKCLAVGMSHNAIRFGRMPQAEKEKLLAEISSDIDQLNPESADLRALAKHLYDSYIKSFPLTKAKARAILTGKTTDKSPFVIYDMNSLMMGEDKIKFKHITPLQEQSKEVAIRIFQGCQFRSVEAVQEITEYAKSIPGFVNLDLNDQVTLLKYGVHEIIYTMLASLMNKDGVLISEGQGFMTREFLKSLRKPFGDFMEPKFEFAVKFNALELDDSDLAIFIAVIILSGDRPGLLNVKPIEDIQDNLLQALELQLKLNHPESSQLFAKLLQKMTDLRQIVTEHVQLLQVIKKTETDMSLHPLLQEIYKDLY
Sequence of Bile acid receptor (Homo sapiens) (Q96RI1 whole entry, looked up): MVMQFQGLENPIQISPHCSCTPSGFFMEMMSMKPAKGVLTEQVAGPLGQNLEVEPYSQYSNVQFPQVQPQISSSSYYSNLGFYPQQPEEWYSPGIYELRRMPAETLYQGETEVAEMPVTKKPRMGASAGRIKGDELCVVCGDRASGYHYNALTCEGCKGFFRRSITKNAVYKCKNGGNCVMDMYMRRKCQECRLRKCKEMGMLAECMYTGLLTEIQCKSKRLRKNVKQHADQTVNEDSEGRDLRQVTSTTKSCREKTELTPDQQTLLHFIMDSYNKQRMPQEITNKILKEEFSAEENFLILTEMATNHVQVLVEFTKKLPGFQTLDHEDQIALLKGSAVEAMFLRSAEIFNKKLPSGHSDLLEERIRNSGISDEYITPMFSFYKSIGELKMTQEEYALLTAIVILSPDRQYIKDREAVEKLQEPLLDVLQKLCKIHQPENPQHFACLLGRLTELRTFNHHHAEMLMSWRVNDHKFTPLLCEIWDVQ

Nc1nc(N)nc(N)n1
Potency [1]: inactive | Potency [2]: inactive | Potency [3]: inactive | Potency [4]: inactive | Potency [5]: inactive | Potency [6]: inactive | Potency [7]: inactive | Potency [8]: inactive | Potency [9]: inactive | outcome [10]: inactive | Potency [11]: inactive | outcome [12]: inactive | Potency [13]: inactive | Potency [14]: inactive | Potency [15]: inactive | Potency [16]: inactive | outcome [17]: inactive | Potency [18]: inactive | outcome [19]: inactive | outcome [20]: inactive

ClC=C(Cl)Cl
Potency [1]: inactive | Potency [2]: inactive | Potency [3]: inactive | Potency [4]: inactive | Potency [5]: inactive | Potency [6]: inactive | Potency [7]: inactive | Potency [9]: inactive | outcome [10]: inactive | Potency [11]: inactive | outcome [12]: inactive | Potency [13]: inactive | Potency [14]: inactive | Potency [15]: inactive | outcome [17]: inactive

N#CCc1ccccc1
Potency [1]: inactive | Potency [2]: inactive | Potency [3]: inactive | Potency [4]: inactive | Potency [5]: inactive | Potency [6]: inactive | Potency [9]: inactive | Potency [11]: inactive | outcome [12]: inactive | Potency [14]: inactive | Potency [16]: inactive | Potency [18]: inactive | outcome [19]: inactive

CCCCCCCCCC(=O)O[C@H]1CC[C@H]2[C@@H]3CCC4=CC(=O)CC[C@@H]4[C@H]3CC[C@]12C
Potency [1]: inactive | Potency [2]: inactive | Potency [3]: inactive | Potency [4]: inactive | Potency [5]: inactive | Potency [6]: inactive | Potency [8]: inactive | outcome [10]: inactive | Potency [11]: inactive | outcome [12]: inactive | Potency [13]: inactive | Potency [14]: inactive | Potency [15]: inactive | outcome [17]: inactive | Potency [18]: inactive

O=[N+]([O-])C(Br)(CO)CO
Potency [1]: 61.1 µM (active) | Potency [2]: inactive | Potency [3]: inactive | Potency [4]: inactive | Potency [5]: inactive | Potency [6]: inactive | Potency [8]: inactive | Potency [9]: inactive | outcome [10]: inactive | outcome [12]: inactive | Potency [13]: inactive | Potency [14]: inactive | Potency [15]: inactive | Potency [16]: inactive | outcome [17]: inactive

CC(Cl)C(C)Cl (stereo unspecified)
Potency [1]: inactive | Potency [2]: inactive | Potency [3]: inactive | Potency [4]: inactive | Potency [5]: inactive | Potency [6]: inactive | Potency [7]: inactive | Potency [9]: inactive | Potency [11]: inactive | outcome [12]: inactive | Potency [14]: inactive | Potency [15]: inactive | Potency [16]: inactive | outcome [17]: inactive | Potency [18]: inactive

CCOS(C)(=O)=O
Potency [1]: inactive | Potency [2]: inactive | Potency [3]: inactive | Potency [4]: inactive | Potency [5]: inactive | Potency [6]: inactive | Potency [7]: inactive | Potency [9]: inactive | outcome [10]: inactive | Potency [11]: inactive | outcome [12]: inactive | Potency [13]: inactive | Potency [15]: inactive | outcome [17]: inactive | Potency [18]: inactive | outcome [19]: inactive

Cn1cc[n+](C)c1 (tested in a mixture with another compound)
Potency [1]: inactive | Potency [2]: inactive | Potency [3]: inactive | Potency [4]: inactive | Potency [5]: inactive | Potency [6]: inactive | Potency [7]: inactive | Potency [9]: inactive | outcome [10]: inactive | Potency [11]: inactive | outcome [12]: inactive | Potency [14]: inactive | Potency [15]: inactive | Potency [16]: inactive | outcome [17]: inactive | Potency [18]: inactive

CCCCN=C=O
Potency [1]: inactive | Potency [2]: inactive | Potency [3]: inactive | Potency [4]: inactive | Potency [5]: inactive | Potency [8]: inactive | Potency [9]: inactive | outcome [10]: inactive | Potency [11]: inactive | outcome [12]: inactive | Potency [15]: inactive | Potency [16]: inactive | outcome [17]: inactive | Potency [18]: inactive | outcome [19]: inactive | outcome [20]: inactive
